“And” between values parts separate entries of the source, which are not always exact repeats. Equal values may be shown once. This is part of a sample that, as a whole, favours compounds with a hit. Of some 83,000 tested, about 20% had one in any assay.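 Percent growth is the endpoint: 0 to 100 indicates growth inhibition (40 means 60% inhibition), 0 means no net growth, and negative values indicate cell death.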 The source made the active and inactive calls. Rule for the calls: active = growth percent below 10; inactive = the rest.
What was measured:
Test in all cases: NCI-60 one-dose screen, 48 h (100 = growth as untreated, 0 = no growth, -100 = all killed)
NCI-H23 lung = system: NCI-H23 lung
NCI-H226 lung = system: NCI-H226 lung
NCI-H322M lung = system: NCI-H322M lung
HOP-62 NSCLC = details: 10 µM unless noted
NCI-H460 lung = system: NCI-H460 lung
HOP-92 NSCLC = system: HOP-92 NSCLC
NCI-H522 lung = system: NCI-H522 lung
A549/ATCC NSCLC = system: A549/ATCC NSCLC
786-0 renal = system: 786-0 renal
COLO 205 colon = details: 10 µM unless noted
DU-145 prostate = system: DU-145 prostate
K-562 leukemia = system: K-562 leukemia
MALME-3M melanoma = system: MALME-3M melanoma
MDA-MB-231 breast = system: MDA-MB-231 breast
RXF 393 renal = system: RXF 393 renal
SF-268 CNS = system: SF-268 CNS
SF-295 CNS = system: SF-295 CNS
SF-539 CNS = system: SF-539 CNS
UACC-257 melanoma = system: UACC-257 melanoma
M14 melanoma = system: M14 melanoma

O=C(/C=C\c1ccnc2ccccc12)c1ccc([N+](=O)[O-])cc1
growth (NCI-H23 lung; 10 µM unless noted): 91.4% (inactive) and 63% (inactive) | growth (NCI-H226 lung; 10 µM unless noted): 85.3% (inactive) and 68.5% (inactive) | growth (NCI-H322M lung; 10 µM unless noted): 112% (inactive) and 115% (inactive) | growth (HOP-62 NSCLC): 104% (inactive) and 77.9% (inactive) | growth (NCI-H460 lung; 10 µM unless noted): 99.7% (inactive) and 79.8% (inactive) | growth (HOP-92 NSCLC; 10 µM unless noted): 78% (inactive) and 58% (inactive) | growth (NCI-H522 lung; 10 µM unless noted): 36.7% (inactive) and 67.7% (inactive) | growth (A549/ATCC NSCLC; 10 µM unless noted): 91.5% (inactive) and 78.3% (inactive) | growth (786-0 renal; 10 µM unless noted): 88.8% (inactive) and 81.4% (inactive) | growth (COLO 205 colon): 118% (inactive) and 105% (inactive) | growth (DU-145 prostate; 10 µM unless noted): 101% (inactive) and 96% (inactive) | growth (K-562 leukemia; 10 µM unless noted): 55.1% (inactive) and 8.08% (active) | growth (MALME-3M melanoma; 10 µM unless noted): 101% (inactive) and 85.5% (inactive) | growth (MDA-MB-231 breast; 10 µM unless noted): 84.1% (inactive) and 93.2% (inactive) | growth (RXF 393 renal; 10 µM unless noted): 107% (inactive) and 75.7% (inactive) | growth (SF-268 CNS; 10 µM unless noted): 105% (inactive) and 91.6% (inactive) | growth (SF-295 CNS; 10 µM unless noted): 82.6% (inactive) | growth (SF-539 CNS; 10 µM unless noted): 85.2% (inactive) | growth (UACC-257 melanoma; 10 µM unless noted): 90% (inactive) and 65.8% (inactive) | growth (M14 melanoma; 10 µM unless noted): 90.7% (inactive) and 79.5% (inactive)

Cc1cc(O)c(C(C)C)cc1N
growth (NCI-H23 lung; 10 µM unless noted): 97.5% (inactive) and 92.7% (inactive) | growth (NCI-H226 lung; 10 µM unless noted): 108% (inactive) and 93.1% (inactive) | growth (NCI-H322M lung; 10 µM unless noted): 122% (inactive) and 102% (inactive) | growth (HOP-62 NSCLC): 90% (inactive) and 109% (inactive) | growth (NCI-H460 lung; 10 µM unless noted): 121% (inactive) and 103% (inactive) | growth (HOP-92 NSCLC; 10 µM unless noted): 100% (inactive) | growth (NCI-H522 lung; 10 µM unless noted): 82.5% (inactive) and 86.9% (inactive) | growth (A549/ATCC NSCLC; 10 µM unless noted): 109% (inactive) and 110% (inactive) | growth (786-0 renal; 10 µM unless noted): 97.2% (inactive) and 105% (inactive) | growth (COLO 205 colon): 130% (inactive) and 126% (inactive) | growth (DU-145 prostate; 10 µM unless noted): 115% (inactive) and 116% (inactive) | growth (K-562 leukemia; 10 µM unless noted): 113% (inactive) and 101% (inactive) | growth (MALME-3M melanoma; 10 µM unless noted): 113% (inactive) and 112% (inactive) | growth (MDA-MB-231 breast; 10 µM unless noted): 103% (inactive) and 92.3% (inactive) | growth (RXF 393 renal; 10 µM unless noted): 119% (inactive) and 115% (inactive) | growth (SF-268 CNS; 10 µM unless noted): 102% (inactive) and 120% (inactive) | growth (SF-295 CNS; 10 µM unless noted): 104% (inactive) and 99% (inactive) | growth (SF-539 CNS; 10 µM unless noted): 101% (inactive) and 95.6% (inactive) | growth (UACC-257 melanoma; 10 µM unless noted): 107% (inactive) and 111% (inactive) | growth (M14 melanoma; 10 µM unless noted): 108% (inactive) and 112% (inactive)

COc1ccc(Cl)cc1C(=O)NCCc1ccc(S(=O)(=O)NC(=O)NC2CCCCC2)cc1
growth (NCI-H23 lung; 10 µM): 103% (inactive) and 104% (inactive) | growth (NCI-H23 lung; 100 µM): 81.8% (inactive) | growth (NCI-H226 lung; 10 µM): 101% (inactive) and 97.4% (inactive) | growth (NCI-H226 lung; 100 µM): 62.4% (inactive) | growth (NCI-H322M lung; 10 µM): 96.2% (inactive) | growth (NCI-H322M lung; 100 µM): 88.5% (inactive) | growth (NCI-H460 lung; 10 µM): 103% (inactive) and 114% (inactive) | growth (NCI-H460 lung; 100 µM): 72.2% (inactive) | growth (HOP-92 NSCLC; 10 µM): 74% (inactive) and 95.5% (inactive) | growth (HOP-92 NSCLC; 100 µM): 63.6% (inactive) | growth (NCI-H522 lung; 10 µM): 97% (inactive) | growth (NCI-H522 lung; 100 µM): 54.1% (inactive) | growth (A549/ATCC NSCLC; 10 µM): 99.8% (inactive) and 103% (inactive) | growth (A549/ATCC NSCLC; 100 µM): 57.9% (inactive) | growth (786-0 renal; 10 µM): 107% (inactive) and 98.6% (inactive) | growth (786-0 renal; 100 µM): 75.5% (inactive) | growth (COLO 205 colon): 117% (inactive) and 112% (inactive) | growth (DU-145 prostate; 10 µM): 124% (inactive) and 120% (inactive) | growth (DU-145 prostate; 100 µM): 79.8% (inactive) | growth (K-562 leukemia; 10 µM): 102% (inactive) | growth (K-562 leukemia; 100 µM): 66.6% (inactive) | growth (MALME-3M melanoma; 10 µM): 126% (inactive) and 96.5% (inactive) | growth (MALME-3M melanoma; 100 µM): 71.9% (inactive) | growth (MDA-MB-231 breast; 10 µM): 96.7% (inactive) and 105% (inactive) | growth (MDA-MB-231 breast; 100 µM): 61.9% (inactive) | growth (RXF 393 renal; 10 µM): 110% (inactive) and 104% (inactive) | growth (RXF 393 renal; 100 µM): 51.6% (inactive) | growth (SF-268 CNS; 10 µM): 113% (inactive) and 105% (inactive) | growth (SF-268 CNS; 100 µM): 74.3% (inactive) | growth (SF-295 CNS; 10 µM): 90.2% (inactive) and 105% (inactive) | growth (SF-295 CNS; 100 µM): 74% (inactive) | growth (SF-539 CNS; 10 µM): 113% (inactive) and 102% (inactive) | growth (SF-539 CNS; 100 µM): 68.8% (inactive) | growth (UACC-257 melanoma; 10 µM): 106% (inactive) | growth (UACC-257 melanoma; 100 µM): 85.9% (inactive) | growth (M14 melanoma; 10 µM): 113% (inactive) and 104% (inactive) | growth (M14 melanoma; 100 µM): 67.9% (inactive)

CCCCCCCCCCCCCCCc1cc(O)ccc1N
growth (NCI-H23 lung; 10 µM unless noted): 90.5% (inactive) and 89.6% (inactive) | growth (NCI-H226 lung; 10 µM unless noted): 33.9% (inactive) and 99.6% (inactive) | growth (NCI-H322M lung; 10 µM unless noted): 102% (inactive) and 84.1% (inactive) | growth (HOP-62 NSCLC): 103% (inactive) and 110% (inactive) | growth (NCI-H460 lung; 10 µM unless noted): 109% (inactive) and 102% (inactive) | growth (HOP-92 NSCLC; 10 µM unless noted): 105% (inactive) | growth (NCI-H522 lung; 10 µM unless noted): -22.4% (active) and -23.6% (active) | growth (A549/ATCC NSCLC; 10 µM unless noted): 89.3% (inactive) and 99.8% (inactive) | growth (786-0 renal; 10 µM unless noted): 77.6% (inactive) and 21.1% (inactive) | growth (COLO 205 colon): 107% (inactive) and 114% (inactive) | growth (DU-145 prostate; 10 µM unless noted): 96.6% (inactive) and 107% (inactive) | growth (K-562 leukemia; 10 µM unless noted): 55.8% (inactive) | growth (MALME-3M melanoma; 10 µM unless noted): 106% (inactive) and 78.2% (inactive) | growth (MDA-MB-231 breast; 10 µM unless noted): 59.4% (inactive) and 71.5% (inactive) | growth (RXF 393 renal; 10 µM unless noted): 94.7% (inactive) | growth (SF-268 CNS; 10 µM unless noted): 77% (inactive) and 36.7% (inactive) | growth (SF-295 CNS; 10 µM unless noted): 41.3% (inactive) and 49.7% (inactive) | growth (SF-539 CNS; 10 µM unless noted): -40.5% (active) and -83.9% (active) | growth (UACC-257 melanoma; 10 µM unless noted): 87.4% (inactive) and 71.4% (inactive) | growth (M14 melanoma; 10 µM unless noted): 101% (inactive) and 105% (inactive)

Source: PubChem BioAssay (NCI)
